# Most compounds without a hit are left out; they make up all but 21% or so of the library.
# HCV inh – qHTS Assay for Inhibitors of Hepatitis C Virus (HCV); Huh7.5.1 HCVcc-Cre infection, luciferase reporter, 44 h; Potency, µM (highest dose often 41.8 µM), without a hit: at the top dose activity change, negative = inhibition, actives largely listed as inhibitors; 340,000 compounds, 3.4% hits; AID 651820, 2012; note: potency is the fitted concentration of half-maximal effect; % is set by controls: 0 for no effect and ±100 for the full control effect
#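 A cell-based infection assay in which seeded cells (1,000 per well) receive test compound after 4 h, are inoculated with HCVcc-Cre at approximately 0.5 moi, and are incubated 44 h before luminescence detection.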
# Pf growth 48h – Primary qHTS for delayed death inhibitors of the malarial parasite plastid, 48 hour incubation. P. falciparum luciferase growth in erythrocytes, 48 h. Potency, µM (highest dose often 28.7 µM), inactives show at the top dose activity change, negative = inhibition, usual class: inhibitors. 310,000 compounds, 5.9% hits. AID 504832, 2011; note: potency is the fitted concentration of half-maximal effect; % is set by controls: 0 for no effect and ±100 for the full control effect
#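 Growth was read as firefly luciferase luminescence after a 48 h, 37 C, 5% CO2 exposure of compounds to reporter-bearing P. falciparum cultures (0.1% parasitemia, 2% hematocrit final) in Albumax-supplemented RPMI 1640.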
# Cycloheximide cs – Cycloheximide Counterscreen for Small Molecule Inhibitors of Shiga Toxin. cell reporter, cycloheximide protein synthesis inhibition counterscreen. max response, %. 300,000 compounds, 12% hits; in the data active = max response mostly above about 13%, no sharp cut-off; inactive = mostly below about 14%; note: read at 38.3 µM for the half of the compounds with a filed dose; 0% is about no effect
# Pf growth 96h – Primary qHTS for delayed death inhibitors of the malarial parasite plastid, 96 hour incubation | Potency, µM (top dose mostly 28.7 µM), inactives show at the top dose activity change, negative = inhibition, most hits filed as inhibitors | 320,000 compounds, 6.9% hits | P. falciparum luciferase reporter growth, 96 h; note: potency is the fitted concentration of half-maximal effect; % is set by controls: 0 for no effect and ±100 for the full control effect
#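 Plates of compound plus infected erythrocytes (2% hematocrit, 0.05% parasitemia final) incubate 96 hours, 37 C, 5% CO2. Detection reagent added; reduced luminescence from the parasites' luciferase reporter flags inhibition.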
# HCMV antiviral – qHTS Assay for inhibitors of the human cytomegalovirus (HCMV). 410,000 compounds, 4.5% hits. activity change, negative = inhibition, % at 57.5 µM. HFF cells, HCMV-luciferase reporter, 72 h; stronger effect = lower value; in the data active = activity change below about -60%; inconclusive = no clear call, values can overlap the other calls; inactive = above about -39%; note: % is set by controls: 0 for no effect and ±100 for the full control effect
#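 Screen run at 2 compound doses on HFFs infected with reporter HCMV, MOI 1 PFU/cell. Luciferase activity from cell lysates at 72 h post infection gave inhibition relative to buffer-only and Salinomycin wells.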
# Shiga toxin inh – A qHTS for Small Molecule Inhibitors of Shiga Toxin. Vero cells, Shiga toxin protein synthesis inhibition reporter. inhibition, % at 38.7 µM. 290,000 compounds, 9.2% hits; in the data active = inhibition mostly above about 28%, no sharp cut-off; inactive = mostly below about 43%; note: 0% is about no effect
# * marks the source's active call; other numbers are inactive results; ? = inconclusive; nt = no result given; + = active, no number; [ ] = dose if it differs, or a comment. Unless noted, calls come from the whole dose curve; as a rule, active = well fitted inhibition curve with a large enough effect; inconclusive = small, poorly fitted or top-dose-only effect, or another doubt; inactive = no such curve, though single readings can be large or run the other way.
SMILES,HCV inh,Pf growth 48h,Cycloheximide cs,Pf growth 96h,HCMV antiviral,Shiga toxin inh
CCOc1cc(CNCCc2ccc(S(N)(=O)=O)cc2)ccc1OCc1ccccc1,13µM*,?,-2,?,?,-19
Nn1c(SCc2cn3ccsc3n2)nnc1-c1ccncc1,-18%,16%,-5,32%,29,16
CCc1ccc(OCC(=O)Nc2ccc3c(c2)OCCO3)cc1,-1%,11%,27*,-18%,-2,30
Cn1c2ccccc2c2nnc(SCCN3CCOCC3)nc21,3%,33%,16*,-57%,8,30
CC(C)(C)c1ccc(S(=O)(=O)NC(=O)C2(C)CCN2C(=O)Cc2cccs2)cc1 (configuration not stated),nt,nt,nt,nt,-12,nt
O=C(COC(=O)CNC(=O)c1ccco1)NCc1ccc(F)cc1,1%,36%,-3,40%,-21,20
O=C(Nc1ccc(Br)cc1F)c1ccc2nc(CCc3ccccc3)oc2c1,nt,nt,nt,nt,59,nt
Cc1cc2cc(CN(CCCO)S(=O)(=O)c3cccc4nsnc34)c(=O)[nH]c2cc1C,nt,9.3µM*,1,-6%,48,-2
Oc1ccccc1CN1CCCN(Cc2ccccc2O)C1,8.9µM*,?,-4,nt,16,-19
CCOc1ccc2nc(SCC(=O)N3c4ccccc4Sc4ccccc43)c(C#N)cc2c1,?,10µM*,-5,?,-6,25
Cc1ccc2nc(N3C(=O)C(O)=C(C(=O)c4ccco4)C3c3ccc(C)o3)sc2c1 (configuration not stated),-4%,59%,31*,5.2µM*,-21,80*
Cc1c(C)c2cccnc2c2ncccc12,3.2µM*,1.9µM*,nt,?,nt,nt
O=C(O)c1ccc(N/N=C/c2ccc(OC(=O)c3cccc(Cl)c3)cc2)cc1,6%,-7%,37*,241%,-64*,75*
Cc1cccc(/C=C2\Sc3ccc(C(=O)N4CCC(C)CC4)cc3N(C)C2=O)c1,?,?,-5,24%,?,-3
COc1ccc(CCNC(=O)CSc2cc(=O)n(C)c3ccccc23)cc1OC,nt,nt,nt,nt,6,nt
CCOC(=O)CSc1nc(C)c(C(C)=O)cc1C#N,6%,?,18*,?,-21,100*
COc1ccc(-c2nnc3ccc(SCC(=O)Nc4nccs4)nn23)cc1OC,-6%,-18%,-4,-12%,?,18
CC(C)CCNC(=O)c1cnn2c(C(F)(F)F)cc(-c3ccco3)nc12,?,?,-2,9.3µM*,-24,-22
COC(=O)C1C(=O)c2c([nH]c(C(=O)OC3CCCCCC3)c2C)CC1C (configuration not stated),?,-37%,25*,8.3µM*,-11,57*
Cc1cccc(CN2C(=O)NC(c3ccccc3)(c3ccccc3)C2=O)c1,-13%,10µM*,-1,?,-69*,-3
COc1ccc(OC(C)C(=O)N(C)Cc2nc(-c3ccc(OC)cc3)no2)cc1 (configuration not stated),?,3%,-1,12%,-65*,-3
COc1ccc2c(c1OC)C(=O)N(c1cccc(NC(C)=O)c1)C2,0%,64%,23*,41%,90,28
CCOC(=O)C1CCN(C(=O)COc2ccc(N(C)S(=O)(=O)c3ccc(C)cc3)cc2)CC1,-10%,0%,3,17%,-102*,24
COc1ccccc1Nc1nc(NCC(C)C)nc(N)c1[N+](=O)[O-],?,?,1,?,-85*,-15
CCOC(=O)c1cc(OC(=O)c2ccc(OC)c(OC)c2)n(-c2ccccc2)n1,nt,nt,nt,nt,30,nt
SMILES,HCV inh,Pf growth 48h,Cycloheximide cs,Pf growth 96h,HCMV antiviral,Shiga toxin inh
CCc1ccccc1N1CC(c2nc3ccccc3n2CCOc2ccc(Cl)c(C)c2)CC1=O (configuration not stated),nt,nt,nt,nt,-62*,nt
CCOC(=O)[C@]12CCC=C1N(Cc1ccc3c(c1)OCO3)C(=O)[C@H](CC(=O)N1CCOCC1)C2,nt,nt,nt,nt,1,nt
CS(=O)(=O)N1CCN(c2ccc(NC(=O)Cc3ccccc3)cc2)CC1,-1%,nt,22,-17%,7,44
COc1ccccc1CNC(=O)CCc1c(C)c2cc3c(C)coc3cc2oc1=O,nt,nt,nt,nt,5,nt
Cc1ccccc1C1=NOC2CN(C(=O)COc3ccccc3)CC12 (configuration not stated),nt,nt,nt,nt,-23,nt
Cc1ccc2nc(NC(=O)CSc3nccn3Cc3ccccc3)sc2c1,nt,nt,nt,nt,32,nt
CCOc1ccccc1NC(=O)Nc1ccon1,?,15%,1,109%,-23,1
O=C(c1cnn2c(C(F)(F)F)cc(-c3cccs3)nc12)N1CCN(Cc2ccccc2)CC1,?,2.3µM*,-3,?,-12,-10
Cc1ccc(OCC(=O)Oc2c(C)cccc2C)cc1C,7%,0%,4,146%,46,44
CCN(CC)C(=S)SCC(=O)Nc1ccc(F)cc1,8%,0%,14,39%,-25,12
COc1ccc(Cl)cc1S(=O)(=O)N(C)CC(=O)N1CCOCC1,23%,-18%,-5,14%,-39,-2
CC(=O)C1=CCC(c2ccccc2F)N(S(=O)(=O)c2ccc(C)cc2)C1 (configuration not stated),nt,nt,nt,nt,-32,nt
COc1ccc(-c2ccoc2)cc1[C@H]1[C@H]2C=CC[C@@H](C)[C@@H]2C(=O)N1Cc1ccccc1,6%[8.37 µM],10µM*,-4,?,?,-7
Cc1ccc(C(=O)/C=C/Nc2cccc([N+](=O)[O-])c2)o1,-3%,208%,64*,?,68,63*
CCOC(=O)c1c(C)[nH]c(C)c1C(=O)COC(=O)COc1ccc(Cl)c(C)c1,5%,?,nt,9%,-10,nt
CCC(=O)Nc1ccc(C)cc1-c1nc2ccccc2n(C(C)C(=O)Nc2ccccc2CC)c1=O (configuration not stated),nt,nt,nt,nt,5,nt
Cc1ccccc1C(=O)N1CCN(c2ccc(NC(=O)c3cccnc3)cc2)CC1,1%,-15%,-3,63%,-10,-9
S=C(c1ccc(-c2ccc(Cl)cc2Cl)o1)N1CCCCC1,?,110%,42*,199%,224,78*
Cc1ccc(NC(=O)CS(=O)CC(=O)N(CC(=O)NC(C)(C)C)c2cccc(C)c2C)cc1 (configuration not stated),19%,-3%,-4,-1%,19,-11
Cc1cccc(N(Cc2ccccc2)C(=O)c2cccc(S(=O)(=O)N3CC(C)OC(C)C3)c2)c1 (configuration not stated),?,13µM*,nt,?,-36,nt
FC(F)(F)c1cc(Sc2ccccc2)nc(-c2ccccn2)n1,-20%,-22%,11,?,-5,4
Cc1cccc(-c2cc3nc(-c4ccccc4)cc(=O)n3[nH]2)c1,-28%,8%,21*,-5%,52,49

# Screening results: PubChem, National Center for Advancing Translational Sciences (NCATS)
